Assay results reported in ChEMBL document CHEMBL3988442, “University of Dundee, Small-Polar-MMV Screening Library” (2021).
For some of these results: Entries with a potency or affinity are not part of this list.

Tests used:
Set-up in all cases: scale not given: direction of the effect not stated beside the values
[1] = biological target: Protein translocase subunit SecA (Escherichia coli (strain K12)) (UniProt P10408); experiment: Assay to Identify E. coli SecA ATPase Inhibitors; type: functional; settings: 30 µM
Protein translocase subunit SecA (Escherichia coli (strain K12)), sequence (P10408 whole entry): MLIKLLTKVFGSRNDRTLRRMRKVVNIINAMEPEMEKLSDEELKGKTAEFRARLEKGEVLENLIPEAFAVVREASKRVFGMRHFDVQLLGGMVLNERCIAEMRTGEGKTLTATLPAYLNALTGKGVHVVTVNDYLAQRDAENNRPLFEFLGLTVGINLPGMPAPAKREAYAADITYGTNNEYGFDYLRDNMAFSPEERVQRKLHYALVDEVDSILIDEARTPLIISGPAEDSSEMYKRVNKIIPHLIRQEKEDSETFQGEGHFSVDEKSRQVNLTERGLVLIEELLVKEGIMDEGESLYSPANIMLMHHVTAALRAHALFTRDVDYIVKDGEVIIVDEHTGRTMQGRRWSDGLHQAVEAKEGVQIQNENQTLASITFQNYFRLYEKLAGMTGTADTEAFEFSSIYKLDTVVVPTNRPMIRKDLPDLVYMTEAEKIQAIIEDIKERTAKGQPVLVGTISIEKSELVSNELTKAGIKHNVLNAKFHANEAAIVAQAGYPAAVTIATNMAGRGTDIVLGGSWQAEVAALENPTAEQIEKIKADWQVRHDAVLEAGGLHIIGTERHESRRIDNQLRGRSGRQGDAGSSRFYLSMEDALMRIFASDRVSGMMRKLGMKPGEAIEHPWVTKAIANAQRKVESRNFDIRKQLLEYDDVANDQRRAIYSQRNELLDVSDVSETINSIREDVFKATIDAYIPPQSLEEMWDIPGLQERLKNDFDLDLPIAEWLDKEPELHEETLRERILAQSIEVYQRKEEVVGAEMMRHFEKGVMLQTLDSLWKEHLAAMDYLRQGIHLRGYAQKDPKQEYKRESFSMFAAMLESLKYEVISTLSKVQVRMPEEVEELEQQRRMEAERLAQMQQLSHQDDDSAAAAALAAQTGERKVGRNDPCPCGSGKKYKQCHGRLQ

[2] = biological target: T1, Ubiquitin-activating enzyme e1, putative (Leishmania donovani (strain BPK282A1)) (UniProt E9BSI1); experiment: Leishmania donovani Ubiquitin Activating Enzyme (LdE1); type: functional; settings: 30 µM
T1 sequence (whole entry): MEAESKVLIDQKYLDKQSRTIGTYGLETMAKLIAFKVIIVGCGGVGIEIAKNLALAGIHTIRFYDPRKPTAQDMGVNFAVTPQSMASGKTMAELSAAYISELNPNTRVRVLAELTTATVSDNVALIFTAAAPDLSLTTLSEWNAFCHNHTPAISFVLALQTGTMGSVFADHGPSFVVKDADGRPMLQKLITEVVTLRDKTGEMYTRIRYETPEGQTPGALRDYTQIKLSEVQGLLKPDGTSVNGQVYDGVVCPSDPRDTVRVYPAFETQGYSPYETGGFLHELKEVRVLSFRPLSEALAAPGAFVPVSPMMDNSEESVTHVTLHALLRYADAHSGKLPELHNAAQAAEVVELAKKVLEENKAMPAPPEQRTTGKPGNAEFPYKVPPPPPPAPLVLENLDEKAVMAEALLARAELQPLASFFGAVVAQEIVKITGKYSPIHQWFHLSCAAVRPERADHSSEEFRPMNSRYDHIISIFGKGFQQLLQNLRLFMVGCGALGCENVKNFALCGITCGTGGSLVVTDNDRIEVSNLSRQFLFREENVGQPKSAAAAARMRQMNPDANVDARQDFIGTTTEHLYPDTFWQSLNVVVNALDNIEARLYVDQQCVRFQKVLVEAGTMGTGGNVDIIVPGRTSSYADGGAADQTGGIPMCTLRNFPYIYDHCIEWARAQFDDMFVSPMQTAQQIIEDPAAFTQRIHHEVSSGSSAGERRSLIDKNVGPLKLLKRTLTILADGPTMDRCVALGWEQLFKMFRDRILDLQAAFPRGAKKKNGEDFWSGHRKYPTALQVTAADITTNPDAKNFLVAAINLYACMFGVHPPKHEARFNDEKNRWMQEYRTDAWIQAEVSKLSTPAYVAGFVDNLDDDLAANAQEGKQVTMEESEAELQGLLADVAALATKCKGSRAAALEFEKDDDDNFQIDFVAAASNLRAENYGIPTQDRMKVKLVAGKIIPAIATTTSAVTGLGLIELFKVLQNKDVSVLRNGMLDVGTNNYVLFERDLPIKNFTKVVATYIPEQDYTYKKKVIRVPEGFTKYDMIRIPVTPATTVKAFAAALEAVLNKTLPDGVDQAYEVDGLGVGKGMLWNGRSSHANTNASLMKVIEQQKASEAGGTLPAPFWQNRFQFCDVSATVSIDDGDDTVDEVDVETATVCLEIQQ

[3] = biological target: AMP-activated protein kinase, AMPK (Homo sapiens) (UniProt P54646+O43741+P54619+Q9UGJ0+Q9Y478+Q13131+Q9UGI9); experiment: AMP-dependent Kinase enzyme assay. An in vitro enzyme assay that detects ADP turnover that is directly proportional to AMPK activity. This uses naive AMPK that is activated during the assay with MK-8722; type: functional; settings: 30 µM
[4] = biological target: Sialic acid-binding Ig-like lectin 9 (Homo sapiens) (UniProt Q9Y336); experiment: Hs-Siglec9 ALPHAscreen SOP 20170721; settings: 10 µM
Sialic acid-binding Ig-like lectin 9 (Homo sapiens), sequence (Q9Y336 whole entry): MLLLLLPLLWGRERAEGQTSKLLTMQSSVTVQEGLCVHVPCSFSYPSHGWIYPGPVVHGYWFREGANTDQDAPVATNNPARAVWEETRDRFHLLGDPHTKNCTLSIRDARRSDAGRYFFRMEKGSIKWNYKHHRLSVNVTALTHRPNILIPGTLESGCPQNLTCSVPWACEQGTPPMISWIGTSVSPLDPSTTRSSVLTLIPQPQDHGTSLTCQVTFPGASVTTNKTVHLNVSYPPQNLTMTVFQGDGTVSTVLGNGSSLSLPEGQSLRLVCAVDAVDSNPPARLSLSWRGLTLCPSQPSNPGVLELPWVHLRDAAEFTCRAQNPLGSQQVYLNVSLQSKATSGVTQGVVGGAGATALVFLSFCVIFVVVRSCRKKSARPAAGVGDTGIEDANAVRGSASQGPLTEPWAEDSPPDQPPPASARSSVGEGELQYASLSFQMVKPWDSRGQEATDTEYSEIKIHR

[5] = tested on: Trypanosoma cruzi; experiment: Trypanosoma cruzi phosphomannomutase and mannose-1-phosphate guanylyltransferase assay; type: functional; settings: 10 µM
[6] = biological target: T2, Arginase-2, mitochondrial (Homo sapiens) (UniProt P78540); experiment: in vitro enzyme assay to detect the production of urea directly proportional to the activity of Arginase II; type: functional; settings: 33.3 µM; note: in the data most compounds retested in dose-response had high values
T2 sequence (whole entry): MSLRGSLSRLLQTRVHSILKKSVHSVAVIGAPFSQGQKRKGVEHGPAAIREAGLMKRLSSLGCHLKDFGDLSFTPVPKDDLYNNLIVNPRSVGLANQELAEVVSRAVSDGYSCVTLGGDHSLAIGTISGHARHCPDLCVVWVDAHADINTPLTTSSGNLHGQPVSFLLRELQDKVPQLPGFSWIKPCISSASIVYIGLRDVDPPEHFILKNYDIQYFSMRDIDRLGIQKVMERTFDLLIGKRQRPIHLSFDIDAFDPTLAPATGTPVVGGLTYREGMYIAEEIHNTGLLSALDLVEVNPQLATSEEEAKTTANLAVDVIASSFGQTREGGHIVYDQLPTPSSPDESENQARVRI

[7] = biological target: T3, Proteasome subunit beta (Trypanosoma cruzi) (UniProt O96673); experiment: Trypanosoma cruzi proteasome chymotrypsin-like activity (TcProtChymo) assay.; note: in the data most compounds retested in dose-response had high values; type: functional; settings: 9.37 µM
T3 sequence (whole entry): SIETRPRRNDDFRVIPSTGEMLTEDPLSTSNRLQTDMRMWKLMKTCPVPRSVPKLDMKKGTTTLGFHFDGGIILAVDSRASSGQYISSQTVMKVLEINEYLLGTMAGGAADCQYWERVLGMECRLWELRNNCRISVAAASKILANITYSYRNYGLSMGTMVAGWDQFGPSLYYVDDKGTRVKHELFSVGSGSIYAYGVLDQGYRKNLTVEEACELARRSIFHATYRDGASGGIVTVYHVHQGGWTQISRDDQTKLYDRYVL

[8] = species: Homo sapiens; experiment: To identify inhibition of the IFN signalling (Jak-Stat) pathway via expression of an eGFP reporter gene under the control of an IFN-stimulated response element (ISRE) containing MxA promoter.; type: functional; settings: 30 µM
[9] = biological target: T4, Tyrosyl-tRNA synthetase, putative (Trypanosoma cruzi (strain CL Brener)) (UniProt Q4DSP6); experiment: Trypanosoma cruzi tyrosyl tRNA synthetase (TcYRS) _High Tyrosine SOP; type: functional; settings: 30 µM; note: in the data most compounds retested in dose-response had high values
T4 sequence (whole entry): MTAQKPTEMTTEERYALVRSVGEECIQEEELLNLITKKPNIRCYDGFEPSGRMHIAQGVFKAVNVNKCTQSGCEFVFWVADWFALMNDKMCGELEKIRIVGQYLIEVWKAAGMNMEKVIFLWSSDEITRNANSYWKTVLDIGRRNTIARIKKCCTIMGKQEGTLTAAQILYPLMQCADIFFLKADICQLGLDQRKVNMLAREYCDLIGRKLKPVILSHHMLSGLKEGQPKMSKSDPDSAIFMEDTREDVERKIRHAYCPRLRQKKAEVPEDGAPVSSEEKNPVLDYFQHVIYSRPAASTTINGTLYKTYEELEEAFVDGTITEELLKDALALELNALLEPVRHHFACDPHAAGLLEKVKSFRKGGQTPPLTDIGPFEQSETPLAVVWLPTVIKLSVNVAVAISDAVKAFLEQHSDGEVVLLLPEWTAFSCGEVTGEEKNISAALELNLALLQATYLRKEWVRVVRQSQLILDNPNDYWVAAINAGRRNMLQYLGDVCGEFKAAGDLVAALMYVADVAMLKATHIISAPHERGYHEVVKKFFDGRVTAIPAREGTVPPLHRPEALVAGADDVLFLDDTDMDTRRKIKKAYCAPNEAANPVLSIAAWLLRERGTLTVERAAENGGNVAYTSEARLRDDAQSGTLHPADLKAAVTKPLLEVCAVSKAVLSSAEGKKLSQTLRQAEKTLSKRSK

[10] = biological target: T4, Tyrosyl-tRNA synthetase, putative (Trypanosoma cruzi (strain CL Brener)); experiment: Trypanosoma cruzi tyrosyl tRNA synthetase (TcYRS) SOP; type: functional; settings: 30 µM
[11] = biological target: Chromo domain-containing protein 1 (Saccharomyces cerevisiae (strain ATCC 204508 / S288c) (Baker's yeast)) (UniProt P32657); experiment: ScCHD-1 Enzyme Inhibition Assay; type: functional; settings: 30 µM; note: in the data most compounds retested in dose-response had high values
Chromo domain-containing protein 1 (Saccharomyces cerevisiae (strain ATCC 204508 / S288c) (Baker's yeast)), sequence (P32657 whole entry, the tested form may be a part): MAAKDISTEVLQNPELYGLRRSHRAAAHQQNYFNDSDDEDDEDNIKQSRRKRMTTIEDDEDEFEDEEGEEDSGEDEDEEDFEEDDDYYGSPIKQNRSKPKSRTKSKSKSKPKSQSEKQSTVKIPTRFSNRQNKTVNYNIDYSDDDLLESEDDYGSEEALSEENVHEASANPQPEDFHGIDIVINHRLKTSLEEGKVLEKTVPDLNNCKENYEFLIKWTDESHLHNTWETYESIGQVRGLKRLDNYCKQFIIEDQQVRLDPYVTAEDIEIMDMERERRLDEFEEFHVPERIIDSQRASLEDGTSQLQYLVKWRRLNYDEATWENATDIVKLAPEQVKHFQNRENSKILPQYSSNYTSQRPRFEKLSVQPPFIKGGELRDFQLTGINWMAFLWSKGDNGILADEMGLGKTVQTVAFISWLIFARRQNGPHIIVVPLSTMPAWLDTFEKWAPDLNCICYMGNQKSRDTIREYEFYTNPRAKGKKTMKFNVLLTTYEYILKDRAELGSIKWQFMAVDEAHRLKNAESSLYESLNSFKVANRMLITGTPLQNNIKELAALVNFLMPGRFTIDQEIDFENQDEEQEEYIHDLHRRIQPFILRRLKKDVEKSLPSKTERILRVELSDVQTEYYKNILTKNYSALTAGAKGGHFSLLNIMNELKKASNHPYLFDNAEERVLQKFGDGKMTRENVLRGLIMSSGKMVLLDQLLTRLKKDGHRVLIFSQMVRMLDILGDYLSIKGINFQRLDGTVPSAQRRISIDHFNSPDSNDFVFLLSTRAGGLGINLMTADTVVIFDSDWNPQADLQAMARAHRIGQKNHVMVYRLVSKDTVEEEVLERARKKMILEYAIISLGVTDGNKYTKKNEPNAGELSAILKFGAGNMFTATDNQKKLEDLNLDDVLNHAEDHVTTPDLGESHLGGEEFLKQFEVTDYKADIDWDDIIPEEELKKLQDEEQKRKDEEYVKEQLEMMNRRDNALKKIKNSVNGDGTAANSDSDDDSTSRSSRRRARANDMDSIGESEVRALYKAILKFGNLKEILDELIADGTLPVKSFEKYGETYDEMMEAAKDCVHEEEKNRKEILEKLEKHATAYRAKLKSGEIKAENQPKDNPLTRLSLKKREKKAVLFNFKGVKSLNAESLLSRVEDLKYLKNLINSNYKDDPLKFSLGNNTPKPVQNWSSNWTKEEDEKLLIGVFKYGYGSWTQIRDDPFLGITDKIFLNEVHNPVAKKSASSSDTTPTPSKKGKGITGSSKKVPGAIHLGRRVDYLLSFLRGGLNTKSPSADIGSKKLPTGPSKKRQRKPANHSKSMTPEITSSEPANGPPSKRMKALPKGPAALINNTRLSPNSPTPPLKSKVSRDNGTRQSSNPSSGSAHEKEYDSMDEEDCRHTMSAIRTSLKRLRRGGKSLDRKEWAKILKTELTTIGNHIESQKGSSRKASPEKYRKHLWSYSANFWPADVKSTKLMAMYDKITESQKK

COc1cccc(C(=O)N2CCCCC2CNC(N)=O)c1 (stereo unspecified)
Percent Effect [1]: -9.94% | Percent Effect [2]: 5.26% | Percent Effect [3]: 4.5% | Percent Effect [4]: 4.83% | Percent Effect [5]: -4.58% | Percent Effect [6]: -3.6% | Percent Effect [7]: 0.0846% | Percent Effect [8]: 1.79% | Percent Effect [9]: 3.45% | Percent Effect [10]: 6.17% | Percent Effect [11]: 0.323%

CC(C)c1ccc(C(O)Cn2c(=O)c(C#N)cn(C3CC3)c2=O)cc1 (stereo unspecified)
Percent Effect [1]: -0.117% | Percent Effect [2]: -2.63% | Percent Effect [3]: 7.18% | Percent Effect [4]: 0.134% | Percent Effect [5]: -6.39% | Percent Effect [6]: 4.21% | Percent Effect [7]: 0.334% | Percent Effect [8]: 1.74% | Percent Effect [9]: -1.47% | Percent Effect [10]: -2.44% | Percent Effect [11]: -2.6%

Cc1n[nH]c(C2CN(CC(=O)NCc3ccco3)CCO2)n1 (stereo unspecified)
Percent Effect [1]: -7.98% | Percent Effect [2]: 0% | Percent Effect [3]: 3.1% | Percent Effect [4]: -5.39% | Percent Effect [5]: -5.36% | Percent Effect [6]: -2.6% | Percent Effect [7]: 6.8% | Percent Effect [8]: 24.6% | Percent Effect [9]: -1.64% | Percent Effect [10]: -3.7% | Percent Effect [11]: -2.33%

CCOc1ccnc(N2CCN(C(=O)c3cn[nH]c3CC)CC2)n1
Percent Effect [1]: -3.25% | Percent Effect [2]: 15.2% | Percent Effect [3]: -3.34% | Percent Effect [4]: 7.76% | Percent Effect [5]: 0.472% | Percent Effect [6]: -0.38% | Percent Effect [7]: -1.23% | Percent Effect [8]: 18.9% | Percent Effect [9]: 7.39% | Percent Effect [10]: 24.1% | Percent Effect [11]: -4.33%

Cc1nc(C)n(CC2CCCN(CCC(=O)N3CCCCC3)C2)n1 (stereo unspecified)
Percent Effect [1]: -1.52% | Percent Effect [2]: -2.6% | Percent Effect [3]: 7.57% | Percent Effect [4]: -4.47% | Percent Effect [5]: -4.21% | Percent Effect [6]: 5.26% | Percent Effect [7]: -0.566% | Percent Effect [8]: 20.7% | Percent Effect [9]: 0% | Percent Effect [10]: 0% | Percent Effect [11]: 4.58%

CC(C)C(=O)N1CCCC(c2ncncc2-c2ccncc2)C1 (stereo unspecified)
Percent Effect [1]: -0.489% | Percent Effect [2]: 10.7% | Percent Effect [3]: 4.63% | Percent Effect [4]: -4.06% | Percent Effect [5]: 5.91% | Percent Effect [6]: -4.89% | Percent Effect [7]: 6.61% | Percent Effect [8]: -4.43% | Percent Effect [9]: 1.06% | Percent Effect [10]: 8.97% | Percent Effect [11]: -4.02%

CC(C)(C)OC(=O)CNC(=O)CCc1nnc(-c2ccsc2)o1
Percent Effect [1]: -5.71% | Percent Effect [2]: 5.2% | Percent Effect [3]: 2.21% | Percent Effect [4]: 5.6% | Percent Effect [5]: -0.688% | Percent Effect [6]: 24.8% | Percent Effect [7]: 16.1% | Percent Effect [8]: 6.67% | Percent Effect [9]: 3.23% | Percent Effect [10]: 3.7% | Percent Effect [11]: -0.78%

CC(C)c1nn(C)c(N(C)C)c1CNCc1cccc(CN(C)C)c1
Percent Effect [1]: -1.46% | Percent Effect [2]: 18.4% | Percent Effect [3]: -8.3% | Percent Effect [4]: 3.17% | Percent Effect [5]: -7.94% | Percent Effect [6]: 3.6% | Percent Effect [7]: 3.81% | Percent Effect [8]: 2.21% | Percent Effect [9]: 8.37% | Percent Effect [10]: 18.5% | Percent Effect [11]: -4.8%

Cc1cc(C(=O)N2CC[C@@H]3CN(S(C)(=O)=O)CCO[C@@H]3C2)c(C)o1
Percent Effect [1]: -2.68% | Percent Effect [2]: 13.5% | Percent Effect [3]: 1.13% | Percent Effect [4]: -7.58% | Percent Effect [5]: -3.62% | Percent Effect [6]: 2.87% | Percent Effect [7]: 25.6% | Percent Effect [8]: -7.91% | Percent Effect [9]: 4.32% | Percent Effect [10]: 15.4% | Percent Effect [11]: -2.64%

CCn1cc(CN2CCCN(C(=O)C3=NN(C)C(=O)CC3)CC2)cn1
Percent Effect [1]: 0.989% | Percent Effect [2]: 18.2% | Percent Effect [3]: 0.0374% | Percent Effect [4]: -13.6% | Percent Effect [5]: -0.686% | Percent Effect [6]: 6.11% | Percent Effect [7]: 13.7% | Percent Effect [8]: 29.5% | Percent Effect [9]: 5.71% | Percent Effect [10]: 0% | Percent Effect [11]: -17.5%

CC(C)N(C)CCCNC(=O)c1cnc(-c2ccccc2)nc1
Percent Effect [1]: -6.93% | Percent Effect [2]: 21.6% | Percent Effect [3]: 1.03% | Percent Effect [4]: 23.6% | Percent Effect [5]: 6.75% | Percent Effect [6]: 7.2% | Percent Effect [7]: 8.67% | Percent Effect [8]: -4.42% | Percent Effect [9]: 4.3% | Percent Effect [10]: 18.5% | Percent Effect [11]: -10.6%
